Data: PubChem BioAssay (NCI)
The panel holds about 83,000 compounds, 20% with a hit somewhere; the sample as a whole holds those more often.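 The endpoint reported here, percent growth, reads 100 for growth as untreated, 0 for no net growth and -100 for all cells dead.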 A number with no mark means an inactive call. Activity calls are given as the source filed them. Rule for the calls: active = growth percent below 10; inactive = the rest.

Experiments:
Experiment in all cases: NCI-60 one-dose screen, 48 h (100 = growth as untreated, 0 = no growth, -100 = all killed)
Settings in all cases: 10 µM unless noted
NCI-H23 lung = system: NCI-H23 lung
NCI-H226 lung = system: NCI-H226 lung
NCI-H322M lung = system: NCI-H322M lung
HOP-62 NSCLC = system: HOP-62 NSCLC
NCI-H460 lung = system: NCI-H460 lung
HOP-92 NSCLC = system: HOP-92 NSCLC
NCI-H522 lung = system: NCI-H522 lung
A549/ATCC NSCLC = system: A549/ATCC NSCLC
786-0 renal = system: 786-0 renal
COLO 205 colon = system: COLO 205 colon
DU-145 prostate = system: DU-145 prostate
K-562 leukemia = system: K-562 leukemia
MALME-3M melanoma = system: MALME-3M melanoma
MDA-MB-231 breast = system: MDA-MB-231 breast
RXF 393 renal = system: RXF 393 renal
SF-268 CNS = system: SF-268 CNS
SF-295 CNS = system: SF-295 CNS
SF-539 CNS = system: SF-539 CNS
UACC-257 melanoma = system: UACC-257 melanoma
M14 melanoma = system: M14 melanoma

Row | Structure (SMILES) | growth (NCI-H23 lung) | growth (NCI-H226 lung) | growth (NCI-H322M lung) | growth (HOP-62 NSCLC) | growth (NCI-H460 lung) | growth (HOP-92 NSCLC) | growth (NCI-H522 lung) | growth (A549/ATCC NSCLC) | growth (786-0 renal) | growth (COLO 205 colon) | growth (DU-145 prostate) | growth (K-562 leukemia) | growth (MALME-3M melanoma) | growth (MDA-MB-231 breast) | growth (RXF 393 renal) | growth (SF-268 CNS) | growth (SF-295 CNS) | growth (SF-539 CNS) | growth (UACC-257 melanoma) | growth (M14 melanoma)
1 | O=C1Nc2c(ccc(Cl)c2Cl)/C1=C\c1cc(C(F)(F)F)cc(C(F)(F)F)c1 | 13.3% | 24.5% | 74.1% | 20.2% | -18% (active) | -22.6% (active) | 22.3% | 26% | -11.2% (active) | -74.9% (active) | 24.8% | 0.912% (active) | -55.5% (active) | -17.4% (active) | 21.8% | 9.57% (active) | 5.61% (active) | -11.3% (active) | 25% | -18.2% (active)
2 | Cc1ccc(C2=NN3C(C2)c2cc(Br)ccc2OC32CCN(Cc3ccccc3)CC2)o1 (stereo not given) | 94.9% | 86.9% | 92.7% | 104% | 98% | 80% | 89.1% | 96.3% | 103% | 105% | 98.8% | 85.3% | 103% | 92.3% | 110% | 84.4% | 100% | 101% | 101% | 106%
3 | COc1cc(/C=C/C(=O)c2ccc(O)c(CN3CCN(c4cc5c(cc4F)c(=O)c(C(=O)O)cn5C4CC4)CC3)c2)cc(OC)c1OC | 42.8% | 76.9% | 30% | 72.3% | 34.8% | 81.2% | 27.6% | 43.1% | 49.8% | 106% | 24.6% | 10.6% | 74.3% | 76.7% | 28.1% | 54.9% | 86.5% | 49.6% | 64.5% | 48.8%
4 | CC1=CC(=NN=c2cc(C)n([O-])c(C)c2)C=C(C)[N+]1=O | 95.5% | 64.2% | 114% | 79.6% | 102% | 93.2% | 67.6% | 87.4% | 79.3% | 29.8% | 107% | 85% | 106% | 97.7% | 87.8% | 106% | 112% | 105% | 77.4% | 77.2%
5 | CN1CCN(c2ccc3nc(-c4ccc(OCCCCN5CCN(CCCCN6C(=O)c7cccc8cccc(c78)C6=O)CC5)cc4)[nH]c3c2)CC1 | 85.3% | 86.6% | 90.5% | 64.1% | 71.9% | -54.4% (active) | 65% | 57.1% | 53% | 77.8% | 45% | 56.5% | 28% | 62.7% | 16.1% | 65.7% | 29.1% | 39.8% | 59.8% | 94.9%
6 | CCCCn1c(-c2ccc(C(=O)O/N=C(\N)c3ccc4ccccc4c3)cc2)nc(-c2ccccc2)c1-c1ccccc1 | 65% | 61.7% | 80.8% | 91.5% | 26.3% | 77.6% | 71.7% | 42% | 77.8% | 90.8% | 65.3% | 11.9% | 93.4% | 70% | 58.2% | 48.9% | 81% | 81.3% | 98.3% | 82.6%
7 | CC(=O)c1nc2ccccc2n1CC(=O)c1cccc(Cl)c1 | 36.6% | 105% | 48.2% | 55.8% | 4.22% (active) | 75.6% | -16% (active) | 15.2% | 35.8% | 117% | 5.27% (active) | -0.209% (active) | 90.6% | 28.1% | 2% (active) | 13.2% | 8.35% (active) | -31.3% (active) | 36.5% | 16.6%
8 | COc1cccc(C2=NN3C(C2)c2cc(Br)cc(OC)c2OC32CCN(Cc3ccccc3)CC2)c1 (stereo not given) | 95.7% | 85.3% | 103% | 105% | 101% | 111% | 96.2% | 102% | 104% | 107% | 105% | 105% | 99.7% | 109% | 115% | 94.5% | 101% | 105% | 104% | 107%
